# Measured values as given in ChEMBL document CHEMBL2218924, “A broad activity screen in support of a chemogenomic map for kinase signalling research and drug discovery” (Biochem J, 2013).
# Legend:
# [1] = target: T1, Ephrin type-A receptor 3 (Homo sapiens) (UniProt P29320); conditions: at 10 µM
# T1 sequence (whole entry): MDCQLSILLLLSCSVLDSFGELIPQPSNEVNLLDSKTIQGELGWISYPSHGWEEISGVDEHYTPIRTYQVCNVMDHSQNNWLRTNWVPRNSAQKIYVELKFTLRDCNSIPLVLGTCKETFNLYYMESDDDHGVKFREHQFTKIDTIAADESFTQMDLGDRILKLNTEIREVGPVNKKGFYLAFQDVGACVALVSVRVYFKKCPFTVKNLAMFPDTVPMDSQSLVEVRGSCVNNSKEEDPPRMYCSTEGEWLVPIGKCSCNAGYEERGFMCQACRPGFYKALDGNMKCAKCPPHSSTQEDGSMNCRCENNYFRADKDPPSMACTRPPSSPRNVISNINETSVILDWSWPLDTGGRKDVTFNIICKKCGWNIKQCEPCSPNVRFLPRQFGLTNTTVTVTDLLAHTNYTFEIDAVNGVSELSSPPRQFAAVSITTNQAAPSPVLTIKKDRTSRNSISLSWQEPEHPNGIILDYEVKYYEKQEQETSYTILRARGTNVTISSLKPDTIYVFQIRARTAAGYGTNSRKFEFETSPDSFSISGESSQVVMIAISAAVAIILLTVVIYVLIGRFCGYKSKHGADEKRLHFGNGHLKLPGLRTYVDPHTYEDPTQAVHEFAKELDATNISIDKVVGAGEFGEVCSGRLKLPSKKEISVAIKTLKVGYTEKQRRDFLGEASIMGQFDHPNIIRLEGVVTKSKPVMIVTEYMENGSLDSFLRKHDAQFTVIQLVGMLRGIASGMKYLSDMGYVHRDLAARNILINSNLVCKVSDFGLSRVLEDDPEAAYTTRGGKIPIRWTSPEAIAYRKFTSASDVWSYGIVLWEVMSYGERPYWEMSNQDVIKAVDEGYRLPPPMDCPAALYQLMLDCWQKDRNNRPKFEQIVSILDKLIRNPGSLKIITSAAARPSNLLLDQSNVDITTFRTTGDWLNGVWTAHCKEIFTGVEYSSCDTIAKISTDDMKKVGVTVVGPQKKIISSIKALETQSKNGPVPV
# [2] = target: Ephrin type-A receptor 4 (Homo sapiens) (UniProt P54764); conditions: at 1 µM
# Chain of Ephrin type-A receptor 4 (Homo sapiens) (P54764 whole entry): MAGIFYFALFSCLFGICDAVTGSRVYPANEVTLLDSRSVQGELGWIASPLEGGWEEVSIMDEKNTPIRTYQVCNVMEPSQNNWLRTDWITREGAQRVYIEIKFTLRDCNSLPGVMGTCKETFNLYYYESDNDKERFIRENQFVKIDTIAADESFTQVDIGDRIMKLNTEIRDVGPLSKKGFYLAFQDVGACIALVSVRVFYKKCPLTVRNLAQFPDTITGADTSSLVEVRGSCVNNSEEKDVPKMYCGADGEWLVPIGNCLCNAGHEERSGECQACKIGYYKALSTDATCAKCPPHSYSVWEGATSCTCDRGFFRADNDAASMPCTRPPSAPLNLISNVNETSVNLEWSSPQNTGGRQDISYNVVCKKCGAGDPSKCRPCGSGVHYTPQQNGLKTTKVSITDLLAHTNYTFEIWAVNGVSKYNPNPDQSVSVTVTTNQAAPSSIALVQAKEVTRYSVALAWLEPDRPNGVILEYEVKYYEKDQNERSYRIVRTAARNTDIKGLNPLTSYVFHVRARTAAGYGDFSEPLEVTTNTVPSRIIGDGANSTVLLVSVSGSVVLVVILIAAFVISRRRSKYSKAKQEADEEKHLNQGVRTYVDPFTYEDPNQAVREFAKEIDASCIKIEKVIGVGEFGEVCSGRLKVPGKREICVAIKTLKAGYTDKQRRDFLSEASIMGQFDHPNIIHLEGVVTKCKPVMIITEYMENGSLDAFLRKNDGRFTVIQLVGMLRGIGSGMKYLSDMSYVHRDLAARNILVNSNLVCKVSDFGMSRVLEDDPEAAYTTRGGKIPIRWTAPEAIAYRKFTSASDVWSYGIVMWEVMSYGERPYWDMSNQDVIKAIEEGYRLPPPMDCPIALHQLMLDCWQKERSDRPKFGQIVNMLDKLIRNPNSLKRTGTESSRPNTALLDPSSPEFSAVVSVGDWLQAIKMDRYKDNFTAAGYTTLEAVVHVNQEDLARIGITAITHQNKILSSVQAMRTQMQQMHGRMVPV
# [3] = target: Ephrin type-A receptor 4 (Homo sapiens) (UniProt P54764); conditions: at 10 µM
# [4] = target: Ephrin type-A receptor 5 (Homo sapiens) (UniProt P54756); conditions: at 1 µM
# Chain of Ephrin type-A receptor 5 (Homo sapiens) (P54756 whole entry): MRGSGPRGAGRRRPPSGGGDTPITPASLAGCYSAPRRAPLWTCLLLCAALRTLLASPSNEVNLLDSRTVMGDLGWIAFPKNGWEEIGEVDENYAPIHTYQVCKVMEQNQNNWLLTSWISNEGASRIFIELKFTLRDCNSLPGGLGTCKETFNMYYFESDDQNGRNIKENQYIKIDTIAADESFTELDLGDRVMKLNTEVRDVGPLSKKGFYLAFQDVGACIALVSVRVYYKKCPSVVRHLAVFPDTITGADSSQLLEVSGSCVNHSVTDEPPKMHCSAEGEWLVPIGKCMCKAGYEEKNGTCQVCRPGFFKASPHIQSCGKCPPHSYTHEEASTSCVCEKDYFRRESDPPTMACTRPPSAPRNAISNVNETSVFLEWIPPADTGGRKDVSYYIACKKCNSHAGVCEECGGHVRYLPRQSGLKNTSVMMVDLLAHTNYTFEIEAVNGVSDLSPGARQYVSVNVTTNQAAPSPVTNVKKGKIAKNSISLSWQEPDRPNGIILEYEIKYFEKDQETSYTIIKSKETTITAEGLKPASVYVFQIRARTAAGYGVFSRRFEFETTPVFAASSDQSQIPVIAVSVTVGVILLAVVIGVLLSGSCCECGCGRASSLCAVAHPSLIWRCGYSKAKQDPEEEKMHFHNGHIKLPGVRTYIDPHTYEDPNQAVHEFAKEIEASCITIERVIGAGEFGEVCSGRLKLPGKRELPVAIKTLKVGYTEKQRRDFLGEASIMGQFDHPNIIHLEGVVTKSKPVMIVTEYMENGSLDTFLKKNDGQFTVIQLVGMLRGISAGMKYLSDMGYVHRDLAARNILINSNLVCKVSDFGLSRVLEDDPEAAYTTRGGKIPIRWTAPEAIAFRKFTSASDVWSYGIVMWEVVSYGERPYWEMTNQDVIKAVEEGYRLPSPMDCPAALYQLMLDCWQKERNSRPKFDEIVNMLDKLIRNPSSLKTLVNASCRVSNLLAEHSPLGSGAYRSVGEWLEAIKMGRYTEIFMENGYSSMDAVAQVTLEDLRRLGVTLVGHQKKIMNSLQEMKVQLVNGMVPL
# [5] = target: Ephrin type-A receptor 5 (Homo sapiens) (UniProt P54756); conditions: at 10 µM
# [6] = target: Ephrin type-A receptor 7 (Homo sapiens) (UniProt Q15375); conditions: at 1 µM
# Chain of Ephrin type-A receptor 7 (Homo sapiens) (Q15375 28-998 limits assumed): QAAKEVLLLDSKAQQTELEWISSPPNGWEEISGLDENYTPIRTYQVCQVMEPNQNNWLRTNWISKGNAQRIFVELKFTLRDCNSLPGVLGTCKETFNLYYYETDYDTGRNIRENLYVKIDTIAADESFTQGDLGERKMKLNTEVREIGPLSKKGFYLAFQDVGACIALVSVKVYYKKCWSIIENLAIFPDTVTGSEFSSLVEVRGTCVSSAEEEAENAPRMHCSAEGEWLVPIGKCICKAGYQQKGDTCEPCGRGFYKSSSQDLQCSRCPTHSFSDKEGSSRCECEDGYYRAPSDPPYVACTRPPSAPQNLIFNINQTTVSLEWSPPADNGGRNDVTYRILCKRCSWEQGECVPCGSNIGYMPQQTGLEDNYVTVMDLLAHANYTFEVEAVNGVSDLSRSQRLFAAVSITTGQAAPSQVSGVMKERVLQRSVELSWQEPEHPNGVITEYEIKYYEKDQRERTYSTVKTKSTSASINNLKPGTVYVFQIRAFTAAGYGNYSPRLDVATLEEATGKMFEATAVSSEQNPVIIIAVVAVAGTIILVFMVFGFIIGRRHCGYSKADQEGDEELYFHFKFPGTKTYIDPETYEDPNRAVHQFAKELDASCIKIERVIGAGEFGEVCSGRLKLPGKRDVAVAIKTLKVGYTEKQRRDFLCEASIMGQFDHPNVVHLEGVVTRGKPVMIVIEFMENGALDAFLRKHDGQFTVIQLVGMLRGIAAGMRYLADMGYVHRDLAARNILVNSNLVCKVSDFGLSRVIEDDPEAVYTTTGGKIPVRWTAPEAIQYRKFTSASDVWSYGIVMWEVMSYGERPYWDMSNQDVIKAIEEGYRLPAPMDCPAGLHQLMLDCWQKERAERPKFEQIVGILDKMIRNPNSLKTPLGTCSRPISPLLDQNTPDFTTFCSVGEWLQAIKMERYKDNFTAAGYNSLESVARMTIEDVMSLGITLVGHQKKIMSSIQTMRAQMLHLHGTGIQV
# [7] = target: Ephrin type-A receptor 7 (Homo sapiens) (UniProt Q15375); conditions: at 10 µM
# [8] = target: T2, Ephrin type-A receptor 8 (Homo sapiens) (UniProt P29322); conditions: at 1 µM
# T2 sequence (whole entry): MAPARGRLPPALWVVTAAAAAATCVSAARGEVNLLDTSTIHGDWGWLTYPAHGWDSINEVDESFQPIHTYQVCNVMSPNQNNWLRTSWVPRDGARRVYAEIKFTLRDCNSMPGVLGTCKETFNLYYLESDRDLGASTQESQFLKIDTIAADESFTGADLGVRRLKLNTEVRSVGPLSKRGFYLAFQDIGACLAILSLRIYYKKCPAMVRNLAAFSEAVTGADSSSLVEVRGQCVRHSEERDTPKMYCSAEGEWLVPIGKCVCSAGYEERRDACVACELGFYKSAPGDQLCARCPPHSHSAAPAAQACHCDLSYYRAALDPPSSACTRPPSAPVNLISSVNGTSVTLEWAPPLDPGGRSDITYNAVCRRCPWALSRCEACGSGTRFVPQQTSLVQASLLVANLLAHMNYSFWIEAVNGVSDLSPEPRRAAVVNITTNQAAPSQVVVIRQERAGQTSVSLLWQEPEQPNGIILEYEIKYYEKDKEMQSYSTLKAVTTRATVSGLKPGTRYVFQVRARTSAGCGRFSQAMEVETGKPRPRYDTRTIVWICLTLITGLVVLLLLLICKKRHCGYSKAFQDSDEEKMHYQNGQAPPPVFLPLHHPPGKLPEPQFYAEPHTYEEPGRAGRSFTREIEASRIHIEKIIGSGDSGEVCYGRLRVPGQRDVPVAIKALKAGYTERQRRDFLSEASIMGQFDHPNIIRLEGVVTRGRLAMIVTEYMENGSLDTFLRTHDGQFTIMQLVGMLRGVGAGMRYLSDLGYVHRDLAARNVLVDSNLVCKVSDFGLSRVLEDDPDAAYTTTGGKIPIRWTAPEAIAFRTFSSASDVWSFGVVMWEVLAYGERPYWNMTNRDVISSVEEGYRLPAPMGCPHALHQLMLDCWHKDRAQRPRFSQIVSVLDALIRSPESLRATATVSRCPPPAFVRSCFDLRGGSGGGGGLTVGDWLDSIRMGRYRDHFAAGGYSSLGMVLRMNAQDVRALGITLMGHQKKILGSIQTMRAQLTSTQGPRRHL
# [9] = target: T2, Ephrin type-A receptor 8 (Homo sapiens); conditions: at 10 µM
# [10] = target: T3, Ephrin type-B receptor 1 (Homo sapiens) (UniProt P54762); conditions: at 1 µM
# T3 sequence (whole entry): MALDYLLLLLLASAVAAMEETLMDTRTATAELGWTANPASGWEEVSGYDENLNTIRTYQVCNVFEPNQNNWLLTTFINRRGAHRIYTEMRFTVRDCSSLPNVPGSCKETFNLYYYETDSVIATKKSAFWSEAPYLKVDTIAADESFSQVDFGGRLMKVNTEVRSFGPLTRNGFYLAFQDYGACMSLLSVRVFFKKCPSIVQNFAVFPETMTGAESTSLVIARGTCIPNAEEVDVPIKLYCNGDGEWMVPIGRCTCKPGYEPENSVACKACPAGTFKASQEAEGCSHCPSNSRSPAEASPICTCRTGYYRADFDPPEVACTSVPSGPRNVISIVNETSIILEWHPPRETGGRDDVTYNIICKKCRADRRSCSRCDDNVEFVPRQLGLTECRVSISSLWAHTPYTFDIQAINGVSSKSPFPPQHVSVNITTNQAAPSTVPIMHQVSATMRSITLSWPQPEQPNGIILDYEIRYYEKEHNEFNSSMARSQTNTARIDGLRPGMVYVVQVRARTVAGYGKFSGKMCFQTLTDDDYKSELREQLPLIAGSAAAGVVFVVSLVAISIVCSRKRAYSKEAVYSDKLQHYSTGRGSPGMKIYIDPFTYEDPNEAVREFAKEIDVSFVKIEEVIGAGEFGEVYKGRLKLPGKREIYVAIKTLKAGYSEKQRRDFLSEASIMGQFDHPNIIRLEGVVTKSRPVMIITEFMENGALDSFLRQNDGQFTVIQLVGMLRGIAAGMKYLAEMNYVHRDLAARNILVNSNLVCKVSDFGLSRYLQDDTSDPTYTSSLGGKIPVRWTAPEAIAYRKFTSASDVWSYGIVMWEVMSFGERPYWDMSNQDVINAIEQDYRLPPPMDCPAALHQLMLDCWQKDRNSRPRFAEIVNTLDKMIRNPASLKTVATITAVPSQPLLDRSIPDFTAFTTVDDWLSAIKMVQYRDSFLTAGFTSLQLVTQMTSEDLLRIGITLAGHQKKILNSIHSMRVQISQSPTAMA
# [11] = target: T3, Ephrin type-B receptor 1 (Homo sapiens); conditions: at 10 µM
# [12] = target: T4, Ephrin type-B receptor 2 (Homo sapiens) (UniProt P29323); conditions: at 1 µM
# T4 sequence (whole entry): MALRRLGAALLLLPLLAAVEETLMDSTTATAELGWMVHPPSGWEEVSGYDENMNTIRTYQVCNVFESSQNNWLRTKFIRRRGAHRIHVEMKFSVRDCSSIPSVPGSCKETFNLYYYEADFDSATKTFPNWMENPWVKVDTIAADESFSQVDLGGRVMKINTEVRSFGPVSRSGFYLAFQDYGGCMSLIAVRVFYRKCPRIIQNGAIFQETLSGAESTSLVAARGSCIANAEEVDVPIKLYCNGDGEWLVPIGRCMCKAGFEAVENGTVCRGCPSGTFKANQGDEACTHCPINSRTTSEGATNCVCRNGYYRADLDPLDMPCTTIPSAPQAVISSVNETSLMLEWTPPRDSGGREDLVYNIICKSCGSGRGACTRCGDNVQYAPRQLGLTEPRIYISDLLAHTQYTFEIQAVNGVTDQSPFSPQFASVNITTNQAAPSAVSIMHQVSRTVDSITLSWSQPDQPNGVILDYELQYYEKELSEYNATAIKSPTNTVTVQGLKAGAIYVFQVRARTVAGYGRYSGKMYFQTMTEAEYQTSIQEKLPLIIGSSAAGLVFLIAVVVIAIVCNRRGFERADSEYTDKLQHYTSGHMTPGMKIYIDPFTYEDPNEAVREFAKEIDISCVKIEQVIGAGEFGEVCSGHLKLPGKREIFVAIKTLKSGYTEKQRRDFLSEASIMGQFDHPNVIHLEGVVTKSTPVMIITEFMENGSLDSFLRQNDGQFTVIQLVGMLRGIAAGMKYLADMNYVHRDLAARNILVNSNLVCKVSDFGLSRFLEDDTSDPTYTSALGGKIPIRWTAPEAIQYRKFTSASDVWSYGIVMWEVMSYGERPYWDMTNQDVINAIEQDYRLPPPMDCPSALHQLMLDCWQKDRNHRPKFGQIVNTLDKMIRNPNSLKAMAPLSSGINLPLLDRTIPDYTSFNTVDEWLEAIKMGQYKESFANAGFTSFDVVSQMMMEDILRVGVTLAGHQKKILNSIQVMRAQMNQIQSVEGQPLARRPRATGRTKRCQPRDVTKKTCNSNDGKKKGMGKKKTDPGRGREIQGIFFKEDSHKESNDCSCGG
# [13] = target: T4, Ephrin type-B receptor 2 (Homo sapiens); conditions: at 10 µM
# [14] = target: Receptor tyrosine-protein kinase erbB-4 (Homo sapiens) (UniProt Q15303); conditions: at 10 µM
# Chain of Receptor tyrosine-protein kinase erbB-4 (Homo sapiens) (Q15303 whole entry): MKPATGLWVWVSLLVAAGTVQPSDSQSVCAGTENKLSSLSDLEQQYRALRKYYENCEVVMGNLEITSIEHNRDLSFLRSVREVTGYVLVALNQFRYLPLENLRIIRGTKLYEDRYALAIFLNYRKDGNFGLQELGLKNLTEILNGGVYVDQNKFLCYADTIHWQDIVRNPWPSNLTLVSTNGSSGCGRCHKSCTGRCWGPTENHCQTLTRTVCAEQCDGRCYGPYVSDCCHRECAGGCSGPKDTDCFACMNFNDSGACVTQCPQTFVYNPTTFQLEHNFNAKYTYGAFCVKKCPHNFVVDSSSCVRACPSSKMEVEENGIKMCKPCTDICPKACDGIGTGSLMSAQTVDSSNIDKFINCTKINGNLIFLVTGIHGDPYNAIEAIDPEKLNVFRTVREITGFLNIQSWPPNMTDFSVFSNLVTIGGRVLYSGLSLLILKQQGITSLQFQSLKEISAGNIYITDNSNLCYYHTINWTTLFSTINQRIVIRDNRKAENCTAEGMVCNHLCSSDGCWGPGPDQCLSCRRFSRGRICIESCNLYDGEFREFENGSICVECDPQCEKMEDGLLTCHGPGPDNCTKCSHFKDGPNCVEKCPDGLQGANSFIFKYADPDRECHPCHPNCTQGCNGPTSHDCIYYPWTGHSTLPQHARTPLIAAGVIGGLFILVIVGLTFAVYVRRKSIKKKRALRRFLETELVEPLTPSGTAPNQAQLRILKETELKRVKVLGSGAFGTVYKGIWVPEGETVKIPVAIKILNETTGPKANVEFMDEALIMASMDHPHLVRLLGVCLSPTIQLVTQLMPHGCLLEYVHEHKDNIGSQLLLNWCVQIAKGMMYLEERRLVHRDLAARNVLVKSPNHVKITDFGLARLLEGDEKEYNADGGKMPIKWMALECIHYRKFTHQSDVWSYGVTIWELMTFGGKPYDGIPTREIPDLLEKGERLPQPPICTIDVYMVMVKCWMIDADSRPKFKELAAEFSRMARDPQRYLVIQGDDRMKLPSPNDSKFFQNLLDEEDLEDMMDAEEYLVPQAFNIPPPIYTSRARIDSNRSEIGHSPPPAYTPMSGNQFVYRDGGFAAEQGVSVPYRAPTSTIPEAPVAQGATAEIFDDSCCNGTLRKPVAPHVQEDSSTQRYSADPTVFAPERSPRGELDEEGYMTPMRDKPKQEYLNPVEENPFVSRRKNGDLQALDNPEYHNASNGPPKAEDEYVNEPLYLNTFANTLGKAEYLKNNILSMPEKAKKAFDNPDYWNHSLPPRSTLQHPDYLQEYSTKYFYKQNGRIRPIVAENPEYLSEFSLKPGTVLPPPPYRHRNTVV
# [15] = target: Focal adhesion kinase 1 (Homo sapiens) (UniProt Q05397); conditions: at 1 µM
smiles,measurement,setting,value
COc1cc2nccc(Oc3ccc(NC(=O)Nc4cc(C)on4)c(Cl)c3)c2cc1OC,residual activity,[1],0%
same,residual activity,[2],26%
same,residual activity,[3],3%
same,residual activity,[4],2%
same,residual activity,[5],7%
same,residual activity,[6],6%
same,residual activity,[7],1%
same,residual activity,[8],1%
same,residual activity,[9],1%
same,residual activity,[10],1%
same,residual activity,[11],-1%
same,residual activity,[12],-2%
same,residual activity,[13],-1%
same,residual activity,[14],75%
same,residual activity,[15],96%
